Records with an inconclusive call do not appear. Calls of active or inactive are those of the source. How the source made its calls, unless noted: active means hit-call score of the fitted dose curve at least 0.9, where 1 is the maximum; inconclusive means response in the unintended direction; inactive means score below 0.9.
Key:
[1] = target: Peroxisome proliferator-activated receptor gamma (Homo sapiens) (UniProt P37231); assay: NVS_NR_hPPARg: NovaScreen (NVS) Nuclear Receptor Binding Assay for human Peroxisome Proliferator-activated Receptor gamma (PPARg) (AID 2283370)
In short: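 Fluorescence polarization readout of ligand binding to extracted human PPARg, measured at 2 h. Duplicate single-point screen at 25 uM, then concentration-series retesting; activity defined as signal loss versus DMSO.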

[2] = target: Estrogen receptor beta (Homo sapiens) (UniProt Q92731); assay: OT_ER_ERbERb_1440: Odyssey Thera (OT) 24-hour HEK293T Protein-Complementation Assay for Estrogen Receptor-beta/-beta Homodimer (AID 2283380);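 further: fluorescence gain from ER beta LBD homodimer complementation read by laser scanning cytometry; scored as signal increase over DMSO baseline for both agonists and antagonists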
In short: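 Fluorescence increase, nuclear for agonists or whole-cell for antagonists, relative to DMSO vehicle, quantified by laser scanning cytometer after fixation and Draq5 staining. Readout from 24 h treatment of HEK293T cells carrying complementation-paired ER beta LBD (aa 310-547).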

[3] = target: human Dopamine Transporter (DAT), SLC6A3 (gene 6531) (UniProt Q01959); assay: NVS_TR_hDAT: NovaScreen (NVS) Transporter Assay for human Dopamine Transporter (DAT) (AID 2283374);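 further: activity means loss of bound radioligand signal relative to DMSO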
In short: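 Test chemicals were first screened in duplicate at 25 uM, with actives retested as concentration series. Displacement of a specific radioligand from cell-free human dopamine transporter was measured after 1 h by filtration and scintillation counting.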

[4] = target: mouse Estrogen Receptor alpha (Era), Esr1 (gene 13982) (UniProt P19785); assay: NVS_NR_mERa: NovaScreen (NVS) Nuclear Receptor Binding Assay for mouse Estrogen Receptor alpha (Era) (AID 2283378);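 further: hit means loss of bound radioligand signal relative to DMSO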
In short: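 Filter radiodetection of radioligand displacement from extracted receptor protein, measured 18 h post-dose. Single 25 uM concentration in duplicate initially, with concentration-series follow-up. Binding loss fitted relative to DMSO.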

[5] = target: Agonist Androgen Response Element (ARE), AR (gene 367) (UniProt P10275); assay: OT_AR_ARELUC_AG_1440: Odyssey Thera (OT) 24-hour CHO-K1 Luciferase Assay for Agonist Androgen Response Element (ARE) (AID 2283379)
In short: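 Agonist mode, 24 h exposure in CHO-K1 ARE-luciferase cells; values reflect luminescence induction over vehicle.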

[6] = target: human Serotonin Transporter (SERT), SLC6A4 (gene 6532) (UniProt P31645); assay: NVS_TR_hSERT: NovaScreen (NVS) Transporter Assay for human Serotonin Transporter (SERT) (AID 2283372)
In short: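 Radioligand binding to native SERT in human platelet membranes, read by filter-based scintillation counting 1 h after dosing. Primary screen in duplicate at 25 uM; actives followed up in concentration series; loss of signal versus DMSO baseline.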

[7] = target: human Norepinephrine Transporter (NET), SLC6A2 (gene 6530) (UniProt P23975); assay: NVS_TR_hNET: NovaScreen (NVS) Transporter Assay for human Norepinephrine Transporter (NET) (AID 2283377);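 further: cell-free membrane protein extracted from CHO cells expressing human NET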;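 on AC50: displacement of radioligand from human NET seen as loss of scintillation signal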
In short: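 Scintillation counts of filter-retained radioligand served as the readout, taken 1 h post-dosing in a cell-free CHO-derived system. Test chemicals ran first at 25 uM in duplicate; confirmed hits were retested across concentrations.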

[8] = test system: rat Norepinephrine Transporter (NET), gene 83511; assay: NVS_TR_rNET: NovaScreen (NVS) Transporter Assay for rat Norepinephrine Transporter (NET) (AID 2283373)
In short: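 Rat forebrain membranes; radioligand binding measured by filter-based scintillation counting 1 hour after dosing. Loss of specific binding versus DMSO baseline scored; primary screen in duplicate at 25 uM, actives followed up in concentration series.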

[9] = target: rat Serotonin Transporter (SERT), Slc6a4 (gene 25553) (UniProt P31652); assay: NVS_TR_rSERT: NovaScreen (NVS) Transporter Assay for rat Serotonin Transporter (SERT) (AID 2283375)
In short: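 Radioligand binding with competitive displacement on rat forebrain membrane preparations, counted by filtration and scintillation after 1 h. Primary single-point duplicates at 25 uM; active chemicals followed up in concentration-response. DMSO served as baseline.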

[10] = target: Estrogen receptor (Homo sapiens) (UniProt P03372); assay: OT_ERa_GFPERaERE_0480: Odyssey Thera (OT) 8-hour HeLa Transcription Induction Assay for Estrogen Receptor (AID 2283381; active means hit-call score of the fitted dose curve at least 0.9, where 1 is the maximum; inactive means score below 0.9)
In short: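 HeLa cells expressing GFP reporter under estrogen response element, imaged 8 h after dosing. GFP induction quantified by high-content fluorescence microscopy image analysis; gain of signal fitted versus DMSO.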

Sequence of mouse Estrogen Receptor alpha (Era), Esr1 (gene 13982) (P19785 whole entry, looked up): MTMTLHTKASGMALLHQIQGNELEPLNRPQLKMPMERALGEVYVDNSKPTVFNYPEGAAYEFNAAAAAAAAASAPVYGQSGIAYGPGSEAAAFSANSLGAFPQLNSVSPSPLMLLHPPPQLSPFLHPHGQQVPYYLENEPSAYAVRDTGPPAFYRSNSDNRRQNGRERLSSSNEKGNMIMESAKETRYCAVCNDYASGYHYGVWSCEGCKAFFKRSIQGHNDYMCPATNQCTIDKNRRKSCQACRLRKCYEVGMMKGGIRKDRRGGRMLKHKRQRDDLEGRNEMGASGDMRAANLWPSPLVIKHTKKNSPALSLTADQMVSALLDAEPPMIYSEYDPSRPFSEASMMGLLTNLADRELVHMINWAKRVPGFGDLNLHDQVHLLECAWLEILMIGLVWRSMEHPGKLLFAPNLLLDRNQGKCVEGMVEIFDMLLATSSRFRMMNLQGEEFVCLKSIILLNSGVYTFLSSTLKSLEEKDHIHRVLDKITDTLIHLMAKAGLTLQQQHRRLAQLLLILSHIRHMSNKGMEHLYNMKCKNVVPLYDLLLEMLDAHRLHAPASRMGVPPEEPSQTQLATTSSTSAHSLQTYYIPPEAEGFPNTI
Sequence of Estrogen receptor beta (Homo sapiens) (Q92731 whole entry, looked up, the tested form may be a part): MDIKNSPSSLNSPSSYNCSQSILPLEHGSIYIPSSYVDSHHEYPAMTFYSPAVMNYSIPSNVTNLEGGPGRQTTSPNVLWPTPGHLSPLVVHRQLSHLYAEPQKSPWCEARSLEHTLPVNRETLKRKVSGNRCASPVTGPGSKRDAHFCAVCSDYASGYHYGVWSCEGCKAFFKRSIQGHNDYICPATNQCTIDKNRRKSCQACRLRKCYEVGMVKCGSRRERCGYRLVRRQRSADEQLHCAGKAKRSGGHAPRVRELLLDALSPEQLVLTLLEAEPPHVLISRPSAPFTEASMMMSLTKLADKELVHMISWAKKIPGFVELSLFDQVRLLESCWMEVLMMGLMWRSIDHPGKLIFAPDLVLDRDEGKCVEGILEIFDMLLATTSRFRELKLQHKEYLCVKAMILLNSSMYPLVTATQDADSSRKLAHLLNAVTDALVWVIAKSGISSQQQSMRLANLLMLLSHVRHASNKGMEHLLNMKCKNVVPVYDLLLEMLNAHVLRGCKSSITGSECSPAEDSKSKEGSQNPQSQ
Sequence of rat Serotonin Transporter (SERT), Slc6a4 (gene 25553) (P31652 whole entry, looked up): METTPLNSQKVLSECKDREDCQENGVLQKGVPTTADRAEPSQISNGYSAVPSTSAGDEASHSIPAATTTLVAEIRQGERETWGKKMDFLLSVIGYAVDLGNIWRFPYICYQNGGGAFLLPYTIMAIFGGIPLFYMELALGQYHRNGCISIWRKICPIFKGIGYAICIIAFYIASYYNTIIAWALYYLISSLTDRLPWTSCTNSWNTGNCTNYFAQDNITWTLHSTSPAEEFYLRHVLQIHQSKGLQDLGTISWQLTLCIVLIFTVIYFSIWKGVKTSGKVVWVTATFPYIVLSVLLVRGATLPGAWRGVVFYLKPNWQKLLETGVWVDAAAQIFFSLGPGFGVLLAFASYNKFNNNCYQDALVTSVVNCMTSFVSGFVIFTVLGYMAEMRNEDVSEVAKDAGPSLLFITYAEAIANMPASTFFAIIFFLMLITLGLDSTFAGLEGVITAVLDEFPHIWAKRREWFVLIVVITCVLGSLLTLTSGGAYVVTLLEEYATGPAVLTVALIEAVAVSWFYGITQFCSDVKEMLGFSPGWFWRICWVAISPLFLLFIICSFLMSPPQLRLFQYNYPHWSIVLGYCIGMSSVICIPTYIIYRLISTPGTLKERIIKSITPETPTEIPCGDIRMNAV
Sequence of Peroxisome proliferator-activated receptor gamma (Homo sapiens) (P37231 whole entry, looked up): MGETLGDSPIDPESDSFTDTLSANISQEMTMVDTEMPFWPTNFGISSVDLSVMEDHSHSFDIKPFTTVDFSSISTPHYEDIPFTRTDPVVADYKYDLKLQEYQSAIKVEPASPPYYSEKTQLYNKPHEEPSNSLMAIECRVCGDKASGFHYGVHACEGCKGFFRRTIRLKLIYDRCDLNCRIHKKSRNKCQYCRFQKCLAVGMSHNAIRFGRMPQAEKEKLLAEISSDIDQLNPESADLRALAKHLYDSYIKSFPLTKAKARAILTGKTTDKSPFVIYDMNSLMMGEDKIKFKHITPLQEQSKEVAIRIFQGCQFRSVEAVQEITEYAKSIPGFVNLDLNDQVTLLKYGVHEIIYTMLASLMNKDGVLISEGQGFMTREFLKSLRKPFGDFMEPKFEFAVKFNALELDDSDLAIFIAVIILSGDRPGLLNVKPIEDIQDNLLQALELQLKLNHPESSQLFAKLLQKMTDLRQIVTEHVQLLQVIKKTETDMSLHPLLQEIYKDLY
Sequence of Agonist Androgen Response Element (ARE), AR (gene 367) (P10275 whole entry, looked up): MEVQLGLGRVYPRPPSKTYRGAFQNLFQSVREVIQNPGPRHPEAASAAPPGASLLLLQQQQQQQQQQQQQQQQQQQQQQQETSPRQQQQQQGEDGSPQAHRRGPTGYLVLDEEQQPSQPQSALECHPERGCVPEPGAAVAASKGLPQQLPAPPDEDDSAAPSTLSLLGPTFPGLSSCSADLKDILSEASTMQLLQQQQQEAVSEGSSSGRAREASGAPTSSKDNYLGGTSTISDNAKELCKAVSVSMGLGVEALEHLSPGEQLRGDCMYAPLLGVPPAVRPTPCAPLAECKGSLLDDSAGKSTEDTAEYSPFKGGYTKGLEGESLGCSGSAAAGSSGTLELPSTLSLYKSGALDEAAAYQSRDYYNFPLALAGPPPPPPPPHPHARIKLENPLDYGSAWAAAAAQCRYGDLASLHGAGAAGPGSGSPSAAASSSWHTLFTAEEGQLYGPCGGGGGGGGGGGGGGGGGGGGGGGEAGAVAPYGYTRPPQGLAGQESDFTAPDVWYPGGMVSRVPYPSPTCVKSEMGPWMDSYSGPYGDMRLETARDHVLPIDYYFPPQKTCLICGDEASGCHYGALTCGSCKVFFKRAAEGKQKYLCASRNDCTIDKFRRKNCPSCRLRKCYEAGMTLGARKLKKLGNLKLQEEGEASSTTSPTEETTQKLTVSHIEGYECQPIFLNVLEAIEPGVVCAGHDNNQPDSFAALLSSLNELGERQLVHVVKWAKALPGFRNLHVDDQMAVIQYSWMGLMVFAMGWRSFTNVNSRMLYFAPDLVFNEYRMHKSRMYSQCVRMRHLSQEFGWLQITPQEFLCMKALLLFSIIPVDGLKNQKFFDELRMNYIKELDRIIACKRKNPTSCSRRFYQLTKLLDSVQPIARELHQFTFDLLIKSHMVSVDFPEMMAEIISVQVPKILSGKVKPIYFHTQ
Sequence of human Norepinephrine Transporter (NET), SLC6A2 (gene 6530) (P23975 whole entry, looked up): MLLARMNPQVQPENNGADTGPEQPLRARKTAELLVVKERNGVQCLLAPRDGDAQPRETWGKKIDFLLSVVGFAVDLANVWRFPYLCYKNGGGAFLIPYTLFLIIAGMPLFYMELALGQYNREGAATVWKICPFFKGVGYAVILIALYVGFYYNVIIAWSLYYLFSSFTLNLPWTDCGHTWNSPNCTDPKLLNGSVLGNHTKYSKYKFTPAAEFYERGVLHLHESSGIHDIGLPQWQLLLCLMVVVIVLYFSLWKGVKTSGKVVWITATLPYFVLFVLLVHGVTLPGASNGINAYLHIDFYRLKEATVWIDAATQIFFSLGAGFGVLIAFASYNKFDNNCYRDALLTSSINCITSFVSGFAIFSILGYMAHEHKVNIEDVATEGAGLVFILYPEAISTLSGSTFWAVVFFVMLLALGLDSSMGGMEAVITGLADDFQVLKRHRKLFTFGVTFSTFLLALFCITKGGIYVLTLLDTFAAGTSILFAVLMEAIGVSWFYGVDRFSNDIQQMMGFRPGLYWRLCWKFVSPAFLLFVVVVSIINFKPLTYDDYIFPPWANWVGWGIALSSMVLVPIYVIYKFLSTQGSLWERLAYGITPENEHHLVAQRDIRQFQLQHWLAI
Sequence of Estrogen receptor (Homo sapiens) (P03372 whole entry, looked up): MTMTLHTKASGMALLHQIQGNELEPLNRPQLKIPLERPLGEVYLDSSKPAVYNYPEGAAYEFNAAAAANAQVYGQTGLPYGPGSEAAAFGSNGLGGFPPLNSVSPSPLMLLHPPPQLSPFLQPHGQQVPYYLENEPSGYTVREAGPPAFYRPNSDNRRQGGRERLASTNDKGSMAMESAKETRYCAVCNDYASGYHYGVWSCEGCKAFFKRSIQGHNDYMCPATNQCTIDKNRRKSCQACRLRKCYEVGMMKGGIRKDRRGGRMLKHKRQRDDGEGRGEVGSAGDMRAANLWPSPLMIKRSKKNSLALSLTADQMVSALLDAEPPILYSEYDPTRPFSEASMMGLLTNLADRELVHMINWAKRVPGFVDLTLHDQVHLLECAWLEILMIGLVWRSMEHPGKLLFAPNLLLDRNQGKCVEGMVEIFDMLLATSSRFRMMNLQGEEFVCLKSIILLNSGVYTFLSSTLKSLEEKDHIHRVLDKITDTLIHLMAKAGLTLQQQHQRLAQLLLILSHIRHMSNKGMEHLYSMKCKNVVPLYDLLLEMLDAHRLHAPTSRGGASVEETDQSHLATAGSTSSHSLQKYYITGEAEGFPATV
Sequence of human Dopamine Transporter (DAT), SLC6A3 (gene 6531) (Q01959 whole entry, looked up): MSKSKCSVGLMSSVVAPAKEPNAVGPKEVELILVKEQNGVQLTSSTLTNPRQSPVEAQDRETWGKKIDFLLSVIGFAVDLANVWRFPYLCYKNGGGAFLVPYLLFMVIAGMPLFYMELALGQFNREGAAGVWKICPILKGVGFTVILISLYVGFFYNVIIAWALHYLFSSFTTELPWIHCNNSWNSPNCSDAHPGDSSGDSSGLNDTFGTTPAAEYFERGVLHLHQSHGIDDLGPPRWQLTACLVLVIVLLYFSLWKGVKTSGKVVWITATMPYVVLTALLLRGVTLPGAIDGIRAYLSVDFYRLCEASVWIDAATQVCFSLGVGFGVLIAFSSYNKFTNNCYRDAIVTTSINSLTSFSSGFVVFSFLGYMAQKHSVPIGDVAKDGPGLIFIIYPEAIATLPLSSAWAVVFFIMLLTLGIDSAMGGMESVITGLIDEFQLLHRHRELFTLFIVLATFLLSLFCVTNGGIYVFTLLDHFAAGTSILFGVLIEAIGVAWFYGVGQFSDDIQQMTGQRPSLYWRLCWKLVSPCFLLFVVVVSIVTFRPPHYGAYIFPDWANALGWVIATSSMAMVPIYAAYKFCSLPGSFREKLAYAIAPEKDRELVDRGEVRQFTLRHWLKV

O=C1O[C@H]([C@@H](O)CO)C(O)=C1O
outcome [1]: inactive
outcome [2]: inactive

CCCOC(=O)c1cc(O)c(O)c(O)c1
outcome [1]: inactive
AC50 [3]: 10.8 µM (active)
outcome [4]: inactive
AC50 [2]: 12.7 µM (active)

c1ccc2ccccc2c1
outcome [1]: inactive

O=c1c(-c2ccc(O)cc2)coc2cc(O)cc(O)c12
AC50 [1]: 39.4 µM (active)
outcome [5]: inactive

Cc1c2ccccc2c(C)c2c1ccc1ccccc12
outcome [1]: inactive
outcome [2]: inactive

O=CCCCC=O
outcome [1]: inactive

O=C(Nc1ccc(Cl)cc1)Nc1ccc(Cl)c(Cl)c1
outcome [6]: inactive
outcome [7]: inactive
outcome [4]: inactive
AC50 [5]: 0.336 µM (active)
outcome [2]: inactive

O=C1c2ccccc2C(=O)N1CCc1noc(-c2ccc(CN3CCCCCC3)s2)n1
outcome [6]: inactive
AC50 [8]: 7.26 µM (active)
AC50 [9]: 9.05 µM (active)
AC50 [7]: 6.14 µM (active)

CC1(C)NC(=O)N(c2ccc([N+](=O)[O-])c(C(F)(F)F)c2)C1=O
outcome [1]: inactive
outcome [2]: inactive

O=C1CCC(C2CCCCC2)CC1
outcome [1]: inactive
outcome [2]: inactive

CN(C)c1ccc(C(=C2C=CC(=[N+](C)C)C=C2)c2ccc(N(C)C)cc2)cc1
AC50 [1]: 1.4 µM (active)
AC50 [3]: 4.25 µM (active)
AC50 [9]: 7.04 µM (active)
AC50 [7]: 4.79 µM (active)
outcome [5]: inactive
outcome [2]: inactive

CCCCCCCCCCCC[N+](C)(C)C
outcome [1]: inactive
AC50 [3]: 10.5 µM (active)
AC50 [9]: 13.7 µM (active)
AC50 [7]: 7.96 µM (active)
outcome [2]: inactive

Cc1oc2c(NC(=O)c3c(Cl)cccc3Cl)cccc2c1C(C)(C)O
outcome [1]: inactive
outcome [10]: inactive

COc1ccc2cc(S(=O)(=O)N[C@H](CC(=O)N[C@H](Cc3ccc(CN4[C@H](C)CCC[C@@H]4C)cc3)C(=O)N(C)C(C)C)c3ccc4c(c3)OCO4)ccc2c1
outcome [6]: inactive
AC50 [3]: 12.1 µM (active)
outcome [4]: inactive

CN1C(=O)N(c2ccccc2Br)Cc2cnc(Nc3ccc4c(c3)OCC(CO)O4)nc21 (configuration not stated)
AC50 [1]: 25 µM (active)
AC50 [7]: 4.72 µM (active)
outcome [2]: inactive

CC(C)(C)c1csc(-c2cc3cc(OCc4ccccc4CC(=O)O)ccc3o2)n1
AC50 [1]: 0.00229 µM (active)
outcome [2]: inactive
outcome [10]: inactive

O=C(O)Cc1cc(I)c(Oc2ccc(O)c(I)c2)c(I)c1
outcome [1]: inactive
outcome [2]: inactive

CCCCCCCC[Si](OCC)(OCC)OCC
outcome [1]: inactive
outcome [2]: inactive

CC1=CC(=O)/C(=C(/C)O)C(=O)O1
outcome [1]: inactive
outcome [2]: inactive

CC[C@H](NC(=O)c1cc(F)ccc1NS(=O)(=O)c1cccc2cccnc12)c1ccccc1
outcome [1]: inactive
outcome [2]: inactive

O=C(O)c1ccccc1-n1cc(C(=O)O)c(=O)c2cc(Nc3c(F)cc(F)cc3Cl)c(Cl)cc21
outcome [1]: inactive
outcome [2]: inactive

NCc1cccc(C2CCN(C(=O)c3ccc(C#Cc4ccccc4F)o3)CC2)c1
AC50 [1]: 5.98 µM (active)
outcome [6]: inactive
AC50 [8]: 18.9 µM (active)
AC50 [3]: 1.79 µM (active)
AC50 [9]: 16.7 µM (active)
AC50 [7]: 4.42 µM (active)
outcome [5]: inactive
outcome [10]: inactive

CC(C)(O)c1ccc(CNC(=O)c2cccnc2Oc2ccc3nonc3c2)cc1
outcome [1]: inactive
outcome [2]: inactive
outcome [10]: inactive

Oc1ccc2ccccc2c1
outcome [1]: inactive
AC50 [8]: 7.87 µM (active)
AC50 [3]: 10.1 µM (active)
AC50 [9]: 8.73 µM (active)
AC50 [7]: 7.32 µM (active)
AC50 [5]: 1.64 µM (active)
AC50 [2]: 45.7 µM (active)

CCCCCCCCOC(=O)c1cc(O)c(O)c(O)c1
AC50 [1]: 25 µM (active)
AC50 [3]: 19.9 µM (active)
AC50 [7]: 5.24 µM (active)
AC50 [4]: 11.3 µM (active)
AC50 [2]: 11.6 µM (active)

COc1cc(C(=O)NC2CCN(C)CC2)ccc1Nc1ncc2c(n1)N(C1CCCC1)CC(F)(F)C(=O)N2C
AC50 [8]: 9.31 µM (active)
AC50 [3]: 8.6 µM (active)
outcome [9]: inactive
AC50 [7]: 23.2 µM (active)
AC50 [4]: 1.49 µM (active)
AC50 [2]: 1.94 µM (active)

Cc1cc(F)ccc1-c1cc(N2CC[C@@H](O)[C@H]2CO)ncc1N(C)C(=O)C(C)(C)c1cc(C(F)(F)F)cc(C(F)(F)F)c1
outcome [1]: inactive
AC50 [7]: 5.97 µM (active)
outcome [5]: inactive
outcome [2]: inactive

CN(C[C@@H](CC[N+]12CCC(C3CCCCC3)(CC1)CC2)c1ccc(Cl)c(Cl)c1)C(=O)c1cc(C(F)(F)F)cc(C(F)(F)F)c1
AC50 [6]: 17.5 µM (active)
AC50 [3]: 1.95 µM (active)
AC50 [9]: 16.7 µM (active)
AC50 [7]: 1.38 µM (active)
outcome [4]: inactive
outcome [5]: inactive
outcome [2]: inactive

— PubChem BioAssay (EPA / NIEHS)
